Test [1] in a line: BSK_3C_SRB: Viability Assessment in the BioMAP Diversity Plus: 3C Assay (AID 2283023).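 Also: fitted both ways against DMSO so a hit may be signal rise or drop.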 The following applies: primary human endothelial cells (HUVEC). Put shortly:
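HUVEC, 24 h post-dose; 10% TCA fix, 0.1% SRB stain, A560 nm. Bidirectional curve fit vs DMSO negative control.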

Read-out in test [2]: Matrix Metallopeptidase 1 (MMP1), MMP1 (gene 4312)
Briefly: BSK_BE3C_MMP1: BioMAP Diversity Plus: BE3C Assay for Matrix Metallopeptidase 1 (MMP1) Biomarker Activity (AID 2283024). Conditions: primary human bronchial epithelial cells; actives raise or lower the signal. Put shortly: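 In this multiplexed primary-cell system, human bronchial epithelium received chemicals for 24 h before an ELISA for MMP1. Values reflect bidirectional fits normalised to the DMSO baseline.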

Test [3] can be described thus: BSK_3C_Vis: BioMAP Diversity Plus: 3C Assay for Morphology Visualization (AID 2283025).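 Also: fitted both ways so gain or loss versus DMSO counts.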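 As to AC50: light microscopy image of cell morphology used as background control.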 Conditions: primary human endothelial cells (HUVEC). Put shortly:
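Light-microscopy morphology readout, 24 h exposure, human primary umbilical vein endothelium; analysed relative to DMSO with bidirectional fitting.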

Read-out in test [4]: Pselectin, SELP (gene 6403)
The experiment in a line: BSK_4H_Pselectin: BioMAP Diversity Plus: 4H Assay for Pselectin Biomarker Activity (AID 2283026). The following applies: primary human endothelial cells (HUVEC); actives raise or lower the signal. Put shortly:
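Bidirectional fits against DMSO gave the endpoint. Cells: primary human umbilical vein endothelium, chemical-treated for 24 h before ELISA detection of P-selectin.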

Test [5] in a line: BSK_4H_SRB: Viability Assessment in the BioMAP Diversity Plus: 4H Assay (AID 2283027).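 Also: cells exposed to compound for 24 h before staining.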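 As to AC50: curves fitted both ways versus DMSO so AC50 may be loss or gain.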 Conditions: primary human endothelial cells (HUVEC). Put shortly:
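HUVEC, 24 h post-dose; 10% TCA fix, 0.1% SRB stain, A560 nm. Total protein = overt cytotoxicity, parallel to biomarker read. Bidirectional fit vs DMSO baseline.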

Test [6] in a line: BSK_BE3C_SRB: Viability Assessment in the BioMAP Diversity Plus: BE3C Assay (AID 2283028). Conditions: primary human bronchial epithelial cells. An outline of the steps:
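Primary human bronchial epithelium; chemical dosing, 24 h; 10% TCA fix, 0.1% SRB stain, A560; bidirectional fit vs DMSO baseline.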

Read-out in test [7]: Thrombomodulin, THBD (gene 7056)
The experiment in a line: BSK_3C_Thrombomodulin: BioMAP Diversity Plus: 3C Assay for Thrombomodulin Biomarker Activity (AID 2283029). The following applies: primary human endothelial cells (HUVEC); actives raise or lower the signal. An outline of the steps:
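In a multiplexed primary-cell system, human umbilical vein endothelium received chemical and was assayed 24 h later for thrombomodulin by ELISA. Parallel cultures were SRB-stained (0.1% SRB after 10% TCA fixation, read at 560 nm) to flag cytotoxicity.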

Read-out in test [8]: Urokinase-type plasminogen activator receptor (uPAR), PLAUR (gene 5329)
Briefly: BSK_4H_uPAR: BioMAP Diversity Plus: 4H Assay for Urokinase-type plasminogen activator receptor (uPAR) Biomarker Activity (AID 2283030). Conditions: primary human endothelial cells (HUVEC); actives raise or lower the signal. An outline of the steps:
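HUVEC, 24 h post-dose; uPAR by ELISA; bidirectional fit vs DMSO baseline.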

Read-out in test [9]: Vascular endothelial growth factor receptor 2 (Homo sapiens) (UniProt P35968)
The experiment in a line: BSK_4H_VEGFRII: BioMAP Diversity Plus: 4H Assay for Vascular endothelial growth factor receptor 2 (VEGFR2) Biomarker Activity (AID 2283031). The following applies: primary human endothelial cells (HUVEC); actives raise or lower the signal. Put shortly: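 HUVEC (human primary), 4H system; 24 h post-dose; VEGFRII by ELISA; bidirectional curve fit vs DMSO baseline; gain or loss of signal scored.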

Read-out in test [10]: Human Leukocyte Antigen - DR isotype (HLADR), HLA-DRA (gene 3122)
Briefly: BSK_BE3C_HLADR: BioMAP Diversity Plus: BE3C Assay for Human Leukocyte Antigen - DR isotype (HLADR) Biomarker Activity (AID 2283032). Conditions: primary human bronchial epithelial cells; actives raise or lower the signal. Put shortly:
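BioMAP BE3C format: human bronchial epithelium, 24 h compound treatment, ELISA detection of HLA-DR, with bidirectional analysis relative to DMSO.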

Read-out in test [11]: Vascular cell adhesion molecule 1 (VCAM1), VCAM1 (gene 7412)
Briefly: BSK_4H_VCAM1: BioMAP Diversity Plus: 4H Assay for Vascular cell adhesion molecule 1 (VCAM1) Biomarker Activity (AID 2283033).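 Also: cell-surface VCAM-1 protein measured by ELISA.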 The following applies: primary human endothelial cells (HUVEC); actives raise or lower the signal. Put shortly: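 In this human endothelial (HUVEC) system, biomarker ELISA was run 24 h after compound addition, and total protein in parallel wells was assessed by SRB at 560 nm; DMSO served as negative control.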

Read-out in test [12]: Interferon-gamma inducible Protein 10 (IP10), CXCL10 (gene 3627)
The experiment in a line: BSK_BE3C_IP10: BioMAP Diversity Plus: BE3C Assay for Interferon-gamma inducible Protein 10 (IP10) Biomarker Activity (AID 2283034). Conditions: primary human bronchial epithelial cells; actives raise or lower the signal. An outline of the steps:
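BE3C cells (human bronchial epithelial, primary); 24 h exposure; ELISA for IP-10; DMSO-referenced bidirectional fit.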

Read-out in test [13]: Monokine induced gamma interferon (MIG), CXCL9 (gene 4283)
Briefly: BSK_BE3C_MIG: BioMAP Diversity Plus: BE3C Assay for Monokine induced gamma interferon (MIG) Biomarker Activity (AID 2283035). Conditions: primary human bronchial epithelial cells; actives raise or lower the signal. Put shortly:
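Dose cells (human primary bronchial epithelial), incubate 24 h, quantify MIG by ELISA, then fit concentration–response in both directions relative to DMSO control.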

Read-out in test [14]: Transforming growth factor beta 1 (TGFb1), TGFB1 (gene 7040)
Briefly: BSK_BE3C_TGFb1: BioMAP Diversity Plus: BE3C Assay for Transforming growth factor beta 1 (TGFb1) Biomarker Activity (AID 2283036;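 also: TGF-b1 protein level measured by ELISA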). The following applies: primary human bronchial epithelial cells; actives raise or lower the signal. Put shortly: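 TGF-b1 measured via ELISA, 24 h after chemical dosing of human bronchial epithelial cells (BE3C). Overt cytotoxicity assessed in parallel by SRB (0.1%, TCA-fixed, 560 nm); analysis bidirectional relative to DMSO.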

Read-out in test [15]: Plasminogen activator inhibitor-1 (PAI1), SERPINE1 (gene 5054)
The experiment in a line: BSK_BE3C_PAI1: BioMAP Diversity Plus: BE3C Assay for Plasminogen activator inhibitor-1 (PAI1) Biomarker Activity (AID 2283037). Conditions: primary human bronchial epithelial cells; actives raise or lower the signal. Put shortly:
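In this multiplexed primary-cell system, bronchial epithelial cells receive test chemical and are sampled at 24 h. PAI-1 is read by ELISA, with DMSO serving as negative control for bidirectional fitting.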

Read-out in test [16]: urokinase plasminogen activator (uPA), PLAU (gene 5328)
The experiment in a line: BSK_BE3C_uPA: BioMAP Diversity Plus: BE3C Assay for urokinase plasminogen activator (uPA) Biomarker Activity (AID 2283038).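 As to outcome: uPA protein level quantified by ELISA in cell cultures; uPA read one day after compound addition.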 The following applies: primary human bronchial epithelial cells; actives raise or lower the signal. An outline of the steps: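 ELISA read-out of uPA in human lung primary bronchial epithelial cultures, 24 h post-dosing. Gain or loss of signal fitted bidirectionally relative to DMSO baseline; cytotoxicity checked in parallel cultures via SRB total protein stain.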

Read-out in test [17]: Urokinase-type plasminogen activator receptor (uPAR), PLAUR (gene 5329)
Briefly: BSK_BE3C_uPAR: BioMAP Diversity Plus: BE3C Assay for Urokinase-type plasminogen activator receptor (uPAR) Biomarker Activity (AID 2283039).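 Also: uPAR protein level measured by ELISA on the cells; cells exposed to compound for one day before measurement.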 Conditions: primary human bronchial epithelial cells; actives raise or lower the signal. An outline of the steps: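 Chemically treated human bronchial epithelial cells (lung primary) are assayed for uPAR by ELISA after 24 h, with data fitted in both directions using DMSO as negative control.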

Read-out in test [18]: Interleukin-6 (IL6), IL6 (gene 3569)
The experiment in a line: BSK_CASM3C_IL6: BioMAP Diversity Plus: CASM3C Assay for Interleukin-6 (IL6) Biomarker Activity for (AID 2283040). Conditions: primary human coronary artery smooth muscle cells; actives raise or lower the signal.

Test [19] has as its target human Vitamin D Receptor (VDR), VDR (gene 7421) (UniProt P11473). Briefly: ATG_VDR_TRANS: Attagene TRANS-FACTORIAL HepG2 Assay for human Vitamin D Receptor (VDR) (AID 2283022; active = hit-call score of the fitted dose curve at least 0.9, where 1 is the maximum). An outline of the steps:
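RT-PCR/capillary electrophoresis read-out of reporter mRNA induction in transiently transfected HepG2; 24 h dosing; chimeric NR-Gal4 (TRANS format); gain-of-signal fit against DMSO baseline.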

Read-out in test [20]: Tissue plasminogen activator (tPA), PLAT (gene 5327)
Briefly: BSK_BE3C_tPA: BioMAP Diversity Plus: BE3C Assay for Tissue plasminogen activator (tPA) Biomarker Activity (AID 2283041).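 As to outcome: tPA level quantified by ELISA one day after compound addition.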 Conditions: primary human bronchial epithelial cells; actives raise or lower the signal. Put shortly:
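Using human lung primary bronchial epithelial cells, tPA was measured by ELISA 24 h after dosing; data fitted relative to DMSO.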

Results filed as inconclusive are left out. Calls of active or inactive are those of the source. The calls were made as follows, unless noted: active = hit-call score of the fitted dose curve at least 0.9, where 1 is the maximum; inactive = score below 0.9.

human Vitamin D Receptor (VDR), VDR (gene 7421), sequence (P11473 whole entry, looked up, the tested form may be a part): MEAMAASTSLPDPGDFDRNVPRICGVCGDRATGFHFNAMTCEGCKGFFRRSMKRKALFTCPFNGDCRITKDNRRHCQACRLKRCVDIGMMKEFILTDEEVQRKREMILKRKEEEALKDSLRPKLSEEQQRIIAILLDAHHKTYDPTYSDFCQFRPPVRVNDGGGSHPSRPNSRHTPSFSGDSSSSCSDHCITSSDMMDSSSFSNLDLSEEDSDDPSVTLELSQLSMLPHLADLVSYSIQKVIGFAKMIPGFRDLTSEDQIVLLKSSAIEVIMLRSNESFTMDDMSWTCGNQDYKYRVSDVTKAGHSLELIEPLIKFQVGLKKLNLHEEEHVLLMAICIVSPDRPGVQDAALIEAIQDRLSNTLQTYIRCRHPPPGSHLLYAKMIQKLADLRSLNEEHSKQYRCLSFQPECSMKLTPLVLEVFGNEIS

`Clc1cc(Cl)c2c(c1)N=C1CCCCCN1C2`: the result in [1], in test [2], in test [3], in test [4], in [5] and in test [6] was inactive. For the same molecule, the result in [7], in test [8], in [9], in [10], in test [11] and in test [12] was inactive. Besides, the result in test [13], in test [14], in test [15], in test [16], in test [17] and in test [18] was inactive.

For `CN1C(=O)CC[C@H]1c1cccnc1`, the result in [1], in [2], in test [3], in test [4], in test [5] and in test [6] was inactive. Moreover, the outcome in [7], in [8], in test [9], in test [10], in [11] and in test [12] was inactive. Moreover, the result in test [13], in test [14], in test [15], in [16], in test [17] and in test [18] was inactive.

With `O=C1O[C@H]([C@@H](O)CO)C(O)=C1O`, the result in [1], in [2], in [3], in [4], in test [5] and in test [6] was inactive. In addition, the result in test [7], in test [8], in test [9], in test [10], in [11] and in test [12] was inactive. Further, the result in test [13], in test [14], in [15], in [16] and in test [18] was inactive.

As to `O=C(O)Cn1c(=O)n(Cc2ccc(Br)cc2F)c(=O)c2ccc(Cl)cc21`, the molecule was classed as inactive in [19], in [1], in test [2], in [3], in test [4] and in test [5]. Further, the result in [6], in test [7], in test [8], in test [9], in test [11] and in test [12] was inactive. The result in test [13], in [14], in [15], in test [16] and in [18] was inactive.

For the molecule `COc1ccc2cc(S(=O)(=O)N[C@H](CC(=O)N[C@H](Cc3ccc(CN4[C@H](C)CCC[C@@H]4C)cc3)C(=O)N(C)C(C)C)c3ccc4c(c3)OCO4)ccc2c1`, the molecule was called inactive in test [19], in [2], in test [6], in [7], in test [9] and in test [11]. Moreover, the result in [14] and in test [18] was inactive. Further, the AC50 (commonly the midpoint of the concentration-response curve, whichever way the signal moves) in test [1] was 20.8 µM (active); in test [3] it was 5.55 µM (active); in [4], 10.8 µM (active); in test [5], 19.1 µM (active); in test [8], 19.1 µM (active); in test [12], 31.1 µM (active). Besides, the AC50 in test [13] is 33.5 µM (active); in test [15], 19.1 µM (active); in test [16] it was 14.6 µM (active); in test [20], 7.92 µM (active).

Take `Oc1ccccc1`: the outcome in test [1], in test [2], in test [3], in test [4], in test [5] and in test [6] was inactive. The outcome in test [7], in [8], in test [9], in [10], in test [11] and in test [12] was inactive. Besides, the outcome in [13], in test [14], in [15], in [16], in [17] and in test [18] was inactive. Further, in test [20], the result was inactive.

On to `O=C(O)c1ccccc1-n1cc(C(=O)O)c(=O)c2cc(Nc3c(F)cc(F)cc3Cl)c(Cl)cc21`, for which the outcome in [1], in test [2], in test [3], in test [4], in test [5] and in test [6] was inactive. In addition, the result in test [7], in test [8], in test [9], in test [10], in test [11] and in test [12] was inactive. For the same molecule, the result in [13], in test [14], in test [15], in [16], in [18] and in [20] was inactive.

(Values after PubChem BioAssay (EPA / NIEHS).)
